The values that follow come from ChEMBL document CHEMBL4888484, “Replenishing the malaria drug discovery pipeline: Screening and hit evaluation of the MMV Hit Generation Library 1 (HGL1) against asexual blood stage Plasmodium falciparum ,using a nano luciferase reporter read-out” (2022).

Screen size: about 150,000 compounds; about 540 (0.36%) showed an effect of 50% or more. For the sample, strong results were picked, then their nearest neighbours and some compounds at random.

This test relates to Plasmodium falciparum. Briefly: Primary screen in NF54 nanoGlo assay, in single point, at 2uM, 72h; a lower Z score goes with more inhibition. The class given is functional, Erythrocyte. The following applies: timepoint 72 hour.
For `CC(=O)c1ccccc1C(=O)NCCCc1ncc[nH]1`, the % Inhibition (commonly the change of the read-out against control, counted positive when it falls) was -9% and the Z score was 1.13.
Take `Cc1noc(C)c1CN1C(=O)NC2(CCCCC2)C1=O`: the “% Inhibition” value is -2% and the Z score worked out at 0.32.
Consider `CN(c1ccc2c(c1)CCO2)S(C)(=O)=O`, for which the “% Inhibition” value is 13% and the Z score is reported as -1.53.
The corresponding values for `CC(CNC(=O)C(=O)NC(C)CCc1ccccc1)Cc1ccccc1` (centres undefined) are -11% and 1.26.
The like results for `Cc1ccccc1CNC1C(=O)NCCC1C` (centres undefined) were, in that order, 74% and 1.17.
The like results for `c1[nH]nnc1CCN1CCOC[C@@H]1CC1CCOCC1` were, in that order, 5% and -1.02.
On to `CC(C)C(=O)N(Cc1ccc(OS(=O)(=O)C(C)C)cc1)CC1CC1`, for which the “% Inhibition” value is given as -21% and the Z score is reported as 4.
In the case of `CC(C)(C)OC(=O)C1C[C@@H](N)[C@@H](n2cc(C(C)(C)C)nn2)C1` (some centres undefined), the “% Inhibition” value is listed as -7% and the Z score is 1.24.
The like results for `Fc1ccc(C2=C[C@@H](c3ccc(Cl)cc3)N3N=C(c4ccc(Cl)cc4)NC3=N2)cc1` were, in that order, 96% and -14.66.
In the case of `COc1cccc(OC)c1-c1cncc(C(=O)NCC2CC2)c1`, the “% Inhibition” value was -9% and the Z score is 1.48.
For the molecule `Cc1ccc(Nc2ccc(N3CCNCC3)nn2)nc1`, the “% Inhibition” value was 47% and the Z score is given as -6.37.
The like results for `Cc1ccc(CNC(=O)[C@]2(C)CCC(=O)N2CCCc2ccccc2)cc1` were, in that order, -16% and 1.5.
As for `O=C(CCc1cccc(Cl)c1)N1CC[C@H](N2CCc3ccccc3C2)C1`, the “% Inhibition” value was -5% and the Z score turned out to be 0.72.
The like results for `CCOc1cccc(-c2ccc3nc(-c4cccc(OC)c4)c(CCC(=O)NC4CC4)n3c2)c1` were, in that order, 4% and -0.75.
The like results for `NC(=NCc1cccc2cccnc12)N1CCN(c2nccs2)CC1` were, in that order, 57% and -10.38.
The like results for `Clc1cccc(-c2ccc(CNC3CCCCC3)o2)c1` were, in that order, -9% and 1.31.
With `CCC1=Nc2ccccc2N=C(NC(=O)c2ccc(F)cc2)[C@H]1c1ccc(OC)c(OC)c1`, the “% Inhibition” value is reported as -11% and the Z score worked out at 1.75.
As to `O=C(c1nc2ccccc2[nH]1)N1CCN(c2ccccc2F)CC1`, the “% Inhibition” value is -1% and the Z score stood at 0.23.
In the case of `CC(=O)c1ccc(CNc2ncc(Cl)cn2)nc1C`, the “% Inhibition” value turned out to be -16% and the Z score is on record as 1.6.
Consider `CCOC(=O)CCn1cc(F)c(=O)[nH]c1=O`, for which the “% Inhibition” value was found to be 74% and the Z score is -6.55.
Take `CCOC(=O)Nc1cc(C2CC2)nn1-c1nc2c(c(=O)[nH]1)CCCC2`: the “% Inhibition” value is 4% and the Z score was -0.55.
As for `C[C@@H](NC(=O)NC1CCc2[nH]cnc2C1)c1ccc(F)cc1` (some centres undefined), the “% Inhibition” value is -10% and the Z score was 1.89.
The like results for `COc1ccc(C2N[C@H](C(=O)O)Cc3c2[nH]c2ccccc32)cc1` (some centres undefined) were, in that order, -14% and 2.25.
With `COc1ccc2c(O)c(C(=O)NCCN(C)C)cnc2c1`, the “% Inhibition” value was -7% and the Z score was 0.96.
The corresponding values for `Cc1cc(C(=O)NC2(c3ncccn3)CCOCC2)c(C)s1` are -4% and 0.7.
For `C[C@@]1(C(=O)N2CCN(c3ccccc3F)CC2)Oc2ccccc2NC1=O`, the “% Inhibition” value was found to be 1% and the Z score is recorded as -0.16.
The like results for `Cc1c(-c2cnn(C)c2)cc(C#N)n1C(F)F` were, in that order, -7% and 1.32.
Take `COc1cccc(-c2nc(C)c(C(=O)NCc3nnc4ccccn34)s2)c1`: the “% Inhibition” value is listed as -3% and the Z score was 0.36.
Consider `CC(C)N(CC(=O)Nc1nccs1)C(=O)COCc1ccccc1`, for which the “% Inhibition” value was -7% and the Z score is on record as 0.71.
On to `O=C(c1cnnn1-c1cccc(F)c1)N1CCCC12CCC2`, for which the “% Inhibition” value is reported as -1% and the Z score stood at 0.15.
Consider `Cc1cccc(NC(=O)Cn2ccc3ccc(-c4nnc(C)o4)cc32)c1`, for which the “% Inhibition” value is listed as 6% and the Z score was found to be -0.76.
As to `CC(C)COC(=O)c1nc2ccccc2nc1Nc1ccc2c(c1)OCCO2`, the “% Inhibition” value is 8% and the Z score is reported as -0.98.
The like results for `c1ccc2cc(-c3ccc4ccccc4n3)ccc2c1` were, in that order, 41% and -1.59.
For `CC(C)(C)n1cnc(C(=O)N2CCCC23CCCCC3)n1`, the “% Inhibition” value is 0% and the Z score worked out at -0.06.
Consider `CCC(C)(CC)[C@@](O)(C#CC[N+]1(Cc2ccccc2Cl)CCCCC1)c1ccccc1`, for which the “% Inhibition” value was 39% and the Z score amounted to -4.45.
The like results for `Cc1ccc(N2CCCC2=O)cc1NC(=O)N1CCC(c2n[nH]cc2C)CC1` were, in that order, -8% and 1.78.
The like results for `O=C(Cc1cccs1)N1CCC2(CCC(=O)N(CCc3cccnc3)C2)CC1` were, in that order, 5% and -1.07.
Regarding `CCn1c(N)c(-c2nc3ccccc3[nH]2)c(=O)c2ccccc21`, the “% Inhibition” value is -1% and the Z score is given as 0.15.
As for `CN(Cc1cccc(N(C)C)c1)Cc1csc(-c2ccoc2)n1`, the “% Inhibition” value turned out to be -5% and the Z score was 0.54.
The corresponding values for `CC1(C)C[C@@H](NC(=O)[C@H]2CC[C@H](Cn3cnc4ccccc4c3=O)CC2)CCO1` are -6% and 0.79.
The corresponding values for `Oc1cc(CC[C@H]2CCCCN2)cc(-c2cnc3ccccc3n2)c1` are 59% and -7.37.
In the case of `CCN(CC)c1ccc(C(=O)Nc2ccc3nc(N4CCCC4)cc(C)c3c2)cc1`, the “% Inhibition” value came to 73% and the Z score is -6.69.
